Assay outcomes as filed in PubChem.
A selection: hits, their analogues and other compounds. The true share with any hit is near 3.3%.
PHOSPHO1 block: PHOSPHO1 (human) inhibition. Q8TCT1. recombinant PHOSPHO1, absorbance phosphatase assay. inhibition, % at 13.3 µM. AID 1565. actives 1.1% (n = 290,000); in the data active = inhibition above about 60%
CTSL1 counter: cathepsin L1 inhibition, PFM18AAP counter-screen. recombinant F. hepatica cathepsin L1, Z-Leu-Arg-MCA fluorescence. inhibition, % at 5.96 µM. actives 0.49% (n = 300,000);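 active = inhibition above the mean of all tested compounds plus 3 SD, set per screening campaign, cut at about 17% in these data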
Rpn11 inh: Rpn11 (human) deubiquitinase inhibition | human 26S proteasome, Ub4-pepOG fluorescence polarization; 20S core pre-blocked with epoxomicin | AID 588493 | actives 0.59% (n = 360,000) | inhibition, % at 20 µM | O00487;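 active = inhibition at 20 µM, scaled to each plate's controls, above about 33%, limit read from the data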
TPT1 inhibitor: blocks Candida albicans tRNA 2'-phosphotransferase; recombinant caTPT1, FP RNA substrate dephosphorylation; inhibition, % at 5 µM; actives 0.81% (n = 300,000); AID 1962;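 active = inhibition above the mean of all tested compounds plus 3 SD, set per screening campaign, cut at about 24% in these data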
HNF4A DNA FP: change in binding of human HNF4 alpha to DNA; P41235; activity change, % at 10 µM; HNF4a-FITC DNA binding, fluorescence polarization, 1 h; actives 0.3% (n = 360,000); AID 1224865; in the data active = activity change above about 30%, passing the limit was not always enough
NRP1-CendR mod: NRP-1/CendR interaction modulation; O14786; FAM-RPARPAR peptide binding to NRP-1, fluorescence polarization; inhibition, % at 25 µM; actives 0.85% (n = 360,000); AID 602438;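 active = inhibition or corrected inhibition above about 18%, plus a signal ratio from 0.5 to 1.5, limit read from the data, passing the limit was not always enough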
Target sequence (O14786 whole entry, looked up): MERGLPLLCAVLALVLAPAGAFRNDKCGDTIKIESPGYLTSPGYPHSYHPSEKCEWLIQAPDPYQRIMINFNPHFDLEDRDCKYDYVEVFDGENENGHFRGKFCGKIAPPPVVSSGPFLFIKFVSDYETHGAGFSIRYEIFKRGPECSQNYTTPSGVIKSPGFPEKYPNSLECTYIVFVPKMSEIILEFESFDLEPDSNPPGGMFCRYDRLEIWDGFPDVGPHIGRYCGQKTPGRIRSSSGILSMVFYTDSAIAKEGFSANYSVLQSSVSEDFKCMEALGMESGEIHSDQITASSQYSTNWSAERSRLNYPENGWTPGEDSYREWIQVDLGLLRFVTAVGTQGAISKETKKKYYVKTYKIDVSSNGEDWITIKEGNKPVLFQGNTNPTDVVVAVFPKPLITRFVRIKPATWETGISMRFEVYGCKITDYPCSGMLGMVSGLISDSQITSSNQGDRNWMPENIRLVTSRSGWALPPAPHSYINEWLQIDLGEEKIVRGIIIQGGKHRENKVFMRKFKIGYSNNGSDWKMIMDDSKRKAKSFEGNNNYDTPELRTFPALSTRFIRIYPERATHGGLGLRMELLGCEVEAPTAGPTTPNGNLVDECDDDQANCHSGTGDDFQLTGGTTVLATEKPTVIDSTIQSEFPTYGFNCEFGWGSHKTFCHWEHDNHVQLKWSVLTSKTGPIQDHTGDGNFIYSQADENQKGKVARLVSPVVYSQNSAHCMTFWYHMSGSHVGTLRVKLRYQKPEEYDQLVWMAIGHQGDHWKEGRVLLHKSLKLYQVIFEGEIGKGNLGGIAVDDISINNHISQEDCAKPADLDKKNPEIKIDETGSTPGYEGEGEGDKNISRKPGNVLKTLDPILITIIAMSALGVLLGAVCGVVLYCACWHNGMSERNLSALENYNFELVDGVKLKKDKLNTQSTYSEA
caTPT1 confirm: TPT1 (C. albicans) inhibition, confirmation; shares compounds with TPT1 inhibitor; recombinant caTPT1, fluorescence polarization, RNase T1 coupled; inhibition, % at 5 µM; actives 74% (n = 2,400); AID 2149;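 active = inhibition above the primary screen limit, the mean inhibition of all tested compounds plus 3 SD, cut at about 25% in these data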
RNase T1 counter: RNase T1 inhibition in TPT1 counter-screen; shares compounds with TPT1 inhibitor; RNase T1 cleavage, fluorescence polarization, 1536-well; inhibition, % at 5 µM; actives 83% (n = 2,400);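 active = inhibition above the solvent-only control well mean plus 3 SD, limit set per screening run, cut at about 23% in these data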;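 also: inhibitors block cleavage so intact labeled substrate keeps polarization high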
Hits are given with their value; . = inactive; / = no result shown; + = active, no number.

SMILES | PHOSPHO1 block | CTSL1 counter | Rpn11 inh | TPT1 inhibitor | HNF4A DNA FP | NRP1-CendR mod | caTPT1 confirm | RNase T1 counter
O=C(O)CN1C(=O)/C(=C/c2ccc(N3CCCCC3)o2)SC1=S | . | . | . | . | . | . | / | /
COc1cc([N+](=O)[O-])cc(/C=N/NC(=O)c2cc(C)nc3ccccc23)c1O | . | . | . | . | . | . | / | /
O=C(COC(=O)COc1ccc(Cl)cc1)Nc1ccc(N2CCOCC2)cc1 | . | . | . | . | . | . | / | /
Cc1cccc(NC(=O)CN2C(=O)N/C(=C/c3ccc(C)s3)C2=O)c1 | . | . | / | 83.3 | 59.6 | . | 99.9 | 107.9
Cc1ccc(C(=O)Nn2c(O)c(C=C3N=c4ccccc4=N3)sc2=S)cc1 | . | . | . | . | . | . | / | /
Cc1ccc(C2C(C#N)=C(N)SC(N)=C2C#N)c(C)c1 | . | . | / | 152 | . | . | 79 | 90
CC(=O)Nc1ccc(N=Cc2c(O)ccc3ccccc23)cc1 | . | . | / | 46.1 | 77.1 | . | 46.5 | 78.6
O=C(CSc1nc(-c2ccccc2)nc2c1CCCC2)N1CCOCC1 | . | . | . | 55.9 | . | . | 27.7 | 29.5
O=C(O)CCCNc1cc(N2CCN(C(=O)c3ccco3)CC2)c2noc3c2c1C(=O)c1ccccc1-3 | . | . | / | 96 | . | . | 170 | 141
CC(=O)C1=NOC(CNc2ncc(C(F)(F)F)cc2Cl)C1 (centres undefined) | . | . | . | 143 | . | . | . | .
COCCNC(=S)N/N=C/c1ccc(-c2ccc([N+](=O)[O-])cc2)o1 | . | . | / | 46.9 | . | . | 50.5 | 63.4
O=C(COC(=O)CCN1C(=O)/C(=C\C=C\c2ccccc2)SC1=S)Nc1cc(F)ccc1F | . | . | / | 28 | . | . | 33 | 42
COc1ccccc1CN1CCC(n2nccc2NC(=O)CCCc2ccccc2)CC1 | . | . | . | . | . | . | / | /
C=CCOC(=O)C1=C(C)OC(N)=C(C#N)C1c1ccoc1 (centres undefined) | . | . | . | 62.4 | . | . | 59.0 | 73.8
CCN(CC)S(=O)(=O)c1ccc(C(=O)/C=C/c2ccc(-c3ccc([N+](=O)[O-])cc3)o2)cc1 | . | . | . | 30 | . | . | 49 | 53
CCC(CC)=N/N=C/c1c(O)n(CC)c2cc(C3=NNC(=O)CC3)ccc12 | . | . | . | 63.5 | . | . | 43.8 | 56.3
CCOc1cc(/C=C2\N=C(SC(C)C(N)=O)N(c3ccc(OC(F)F)cc3)C2=O)ccc1O (centres undefined) | . | . | / | 101 | . | . | 117 | 113
COc1ccc(NC(=O)C2(C)Cc3c(-c4ccc(NC(C)=O)cc4)ccnc3O2)cc1OC (centres undefined) | / | / | . | / | . | . | / | /
O=C(NCc1n[nH]c(=S)n1-c1ccc(Cl)c(Cl)c1)c1ccc(S(=O)(=O)N2CCCCC2)cc1 | . | . | . | . | . | . | / | /
CC1CCCCN1c1cc(C#N)c(C#N)cc1[N+](=O)[O-] (centres undefined) | . | . | . | . | . | . | / | /
CCOC(=O)N1CCC(Nc2c(NCCCOC)c(=O)c2=O)CC1 | . | . | . | . | . | . | / | /
CCOC(=O)CN1C(=O)S/C(=C/c2ccc(N3CCCCC3)o2)C1=O | 101 | . | / | + | . | . | 180 | 167
C/C(CC(=O)NCc1ccco1)=N\NC(=O)Cc1ccc(-c2ccccc2)cc1 | . | . | . | 38.1 | . | . | . | .
CCC(CC)C1C(C#N)=C(N)SC(N)=C1C#N | . | . | . | 38.5 | . | . | . | .
CCN(CC)c1ccc(/C=C(/C#N)C(=O)NC(C)C)o1 | . | . | / | 169.3 | . | . | 186.0 | 172.8
SMILES | PHOSPHO1 block | CTSL1 counter | Rpn11 inh | TPT1 inhibitor | HNF4A DNA FP | NRP1-CendR mod | caTPT1 confirm | RNase T1 counter
Cc1[nH]c2ccccc2c1/C=C(\C#N)C(=O)NCc1ccccc1 | . | . | . | 30.7 | . | . | 41.3 | 48.6
CC1CCc2c(sc(Nc3nc4c(F)cccc4s3)c2C(N)=O)C1 (centres undefined) | . | . | / | 48 | 37 | . | 57 | 69
Cc1cccc(N2CCN(C(=O)COc3ccc4c(c3)CCC4)CC2)c1C | . | . | . | . | . | . | / | /
CC1=CN2CC(O)CN=C2C=C1 (centres undefined) | . | . | . | . | . | . | / | /
O=C(CC1CS(=O)(=O)CC1CC(=O)Oc1ccccc1F)Oc1ccccc1F (centres undefined) | . | . | . | . | . | . | / | /
Cc1[nH]c2ccccc2c1C(=O)C(=O)N1CCN(c2ccccc2)CC1 | . | . | . | . | . | . | / | /
CCOC(=O)[C@]12CCC=C1N(Cc1cccc3ccccc13)C(=O)[C@H](CC(=O)NCCCCc1ccccc1)C2 | / | / | / | / | . | . | / | /
Cc1c(C)c2ccc(OCC(=O)N3CC[C@@]4(O)CCCC[C@H]4C3)c(C)c2oc1=O | . | . | . | . | . | . | / | /
CC(NC(=O)c1ccco1)C(=O)OCc1cccc(Cl)c1 (centres undefined) | . | . | . | . | . | . | / | /
CCN(CC)c1ccc(/C=C(/C#N)c2nc3ccc(C)cc3[nH]2)c(OC(C)C)c1 | . | . | / | 139 | . | . | 130 | 124
CC1(C)OC(=O)C2(Cc3ccccc3N3CCCCC32)C(=O)O1 (centres undefined) | . | . | . | . | . | . | / | /
CCn1c(CSc2nc3ccccc3s2)n[nH]c1=S | 96 | . | . | . | . | . | / | /
COC(=O)CSc1nc(C)cc(C(F)(F)F)c1C#N | . | . | . | . | . | . | / | /
CC1CC/C(=C\c2ccc3c(c2)OCO3)C(=O)/C1=C/c1ccc2c(c1)OCO2 (centres undefined) | . | . | . | 30.8 | . | . | . | .
COc1ccc(C2CC(c3ccc(C)o3)=NN2C(C)=O)cc1 (centres undefined) | . | . | . | . | . | . | / | /
CC(C)(C)c1ccc(C(=O)Nc2ccc(S(N)(=O)=O)cc2)cc1 | . | . | . | . | . | . | / | /
CC(C)OCCCn1c(-c2ccco2)nc2nc3ccccc3nc21 | . | . | . | 26 | . | . | . | 24
Cc1[nH]c2ccccc2c(=O)c1CN1CCCCCC1 | / | . | . | . | . | . | / | /
Cc1ccc(SC(C)C(=O)NCc2ccncc2)cc1 (centres undefined) | . | . | . | 113.6 | . | . | . | .
COc1ccc(OC)c(/C=C2\SC(=S)N(C(C(=O)O)c3ccccc3)C2=O)c1 (centres undefined) | . | . | / | 65.5 | . | . | 61.1 | 71.7
CC1CCN(CC(=O)Nc2sc3c(c2C#N)CCC3)CC1 | . | . | . | 39.1 | . | . | . | .
CC[C@H](C)[C@H](NC(N)=O)C(=O)Nc1ccc2c(c1)OCO2 | . | . | . | . | . | . | / | /
